Reference: PubChem BioAssay AID651839 (Vanderbilt Specialized Chemistry Center, 2012)
Results with a measured potency or affinity are listed apart.

The compounds below were run against Metabotropic glutamate receptor 3 (Rattus norvegicus) (UniProt P31422) (assay: mGlu3 negative allosteric modulator potency, dose response, HEK/GIRK cells, thallium flux, rat (AID 651839)). Conditions: HEK293 GIRK rat mGlu3, thallium flux fluorescence; series mostly up to 30 µM; percent of glutamate max response: at the top concentration;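 active = compounds whose mean inhibitory potency against the glutamate signal is under 30 µM; inactive = the rest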.
Metabotropic glutamate receptor 3 (Rattus norvegicus), sequence (P31422 whole entry, looked up): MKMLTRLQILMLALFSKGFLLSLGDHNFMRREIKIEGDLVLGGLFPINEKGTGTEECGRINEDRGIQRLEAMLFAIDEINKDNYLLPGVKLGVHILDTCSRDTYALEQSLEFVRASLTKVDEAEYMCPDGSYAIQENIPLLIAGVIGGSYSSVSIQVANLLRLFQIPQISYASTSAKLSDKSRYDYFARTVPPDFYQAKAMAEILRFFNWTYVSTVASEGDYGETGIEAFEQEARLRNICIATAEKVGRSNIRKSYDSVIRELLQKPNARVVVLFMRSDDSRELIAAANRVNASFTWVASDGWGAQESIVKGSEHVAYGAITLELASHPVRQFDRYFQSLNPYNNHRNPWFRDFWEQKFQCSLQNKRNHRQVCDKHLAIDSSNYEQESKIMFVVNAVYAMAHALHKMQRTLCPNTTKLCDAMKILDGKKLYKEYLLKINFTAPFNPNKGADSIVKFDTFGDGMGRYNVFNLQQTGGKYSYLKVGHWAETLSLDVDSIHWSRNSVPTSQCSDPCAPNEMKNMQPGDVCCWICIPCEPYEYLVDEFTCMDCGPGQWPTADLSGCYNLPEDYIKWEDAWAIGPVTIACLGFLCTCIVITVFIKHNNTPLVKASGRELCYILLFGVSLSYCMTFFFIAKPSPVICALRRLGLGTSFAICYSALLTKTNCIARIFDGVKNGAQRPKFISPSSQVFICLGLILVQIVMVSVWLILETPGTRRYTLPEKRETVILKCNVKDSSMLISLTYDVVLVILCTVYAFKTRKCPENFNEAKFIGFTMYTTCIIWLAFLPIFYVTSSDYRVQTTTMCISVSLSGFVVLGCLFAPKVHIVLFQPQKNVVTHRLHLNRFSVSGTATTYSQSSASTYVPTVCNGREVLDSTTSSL

Percent of glutamate max response, inactive:
O=C(c1ccc2cc(-c3ccncc3)ccc2c1)N1CCCC(CO)C1 (stereo not given) 98.1
COc1ccc(COc2ccc(C(=O)N3CCC(OC)C3)cc2)cc1 (stereo not given) 93.4
COc1ccc(COc2ccc(C(=O)N3CC[C@@H](O)C3)cc2)cc1 86
COc1ccc(COc2ccc(C(=O)N3CC[C@H](O)C3)cc2)cc1 91.9
COc1ccc(COc2ccc(C(=O)N3CCCC(OC)C3)cc2)cc1 (stereo not given) 83.7
COc1ccc(C#Cc2ccc(C(=O)NC(C)(C)CO)cc2)c(F)c1 90.1
COc1ccc(C#Cc2ccc(C(=O)NCCC(C)(C)C)cc2)c(F)c1 95
COc1ccc(COc2ccc(C(=O)N3CCC(CO)C3)cc2)cc1 (stereo not given) 88.3
COc1ccc(COc2ccc(C(=O)NCCC(C)(C)C)cc2)cc1 83.7
COc1ccc(C#Cc2ccc(C(=O)NCC(C)(C)O)cc2)c(F)c1 82.2
